In the supplement of paper PMC10849652:
About 8,800 targets were measured; listed, in parts, are those with a hit and a random draw of the rest. About 0.5% of all pairs of compound and target were hits.

Key:
Assay in all cases: log2 fold change, soluble protein after heating vs DMSO (PISA); higher = thermal stabilisation; K562 lysate, 10 uM; active = over 0.2 and 3.5 SD of the protein, either way, in both replicates (recomputed)
[1] = compound: C=CC(=O)N1CCC[C@@H](n2nc(-c3ccc(Oc4ccccc4)cc3)c3c(N)ncnc32)C1 [ibrutinib]
Summary of the method: (§1)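 To prepare the extract, K562 pellets were dounce-homogenised in PBS pH 7.4 with 1 mM MgCl2, giving crude material at 1 mg/mL protein. This was treated with 10 μM compound for 30 min, then heated in aliquots for 3 min over 48°C-58°C before pooling and addition of NP-40 to 0.5% at 4°C. Centrifugation at 21,000xg for 90 min left soluble protein in the supernatant, which TMTpro 16plex LC-MS/MS quantified with equalised channel sums. Results are log-two fold changes in thermal stability compared with solvent controls, from duplicates.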

[2] = compound: CC(=O)c1cnc2ccc(-c3cc(Cl)c(O)c(Cl)c3)nc2c1N[C@H]1CC[C@H](CN(C)C)CC1
Summary of the method: as §1

[3] = compound: CC(C)C1=C2N=C(C=C(N2N=C1)NCC3=CC=CC=C3)NCCCCCCN
Summary of the method: as §1

[4] = compound: CC1=C(C(CC(=O)N1)C2=CC=C(C=C2)C(F)(F)F)C(=O)NC3=C(C=C4C(=C3)C=NN4)F
Summary of the method: as §1

[5] = compound: CC1=C(C2=C(C=C1)C(=O)C3=CC=CC=C3N2CCCN)C
Summary of the method: as §1

[6] = compound: CC1=C(C=C(C=C1)NC(=O)C2=CC(=CC=C2)C(C)(C)C#N)NC3=CC4=C(C=C3)N=CN(C4=O)C
Summary of the method: as §1

[7] = compound: CC1=CC=C(C=C1)SC2=C3C=C(SC3=CN=C2)C(=O)N
Summary of the method: as §1

[8] = compound: CC(C)(C)Cn1c(N)nc2ccc(-c3[nH]c(C(C)(C)C)nc3-c3ccc(F)cc3)nc21 [ralimetinib]
Summary of the method: as §1

[9] = compound: CC(C)(O)CC(=O)NCCn1ccc2ncnc(Nc3ccc(Oc4cccc(C(F)(F)F)c4)c(Cl)c3)c21
Summary of the method: as §1

[10] = compound: CC1=C(C=C(C=C1)NC(=O)C2=CC(=CC=C2)N(C)C)NC(=O)C3=CC=C(C=C3)O
Summary of the method: as §1

Measured: log2 fold change

BRD3 (UniProt Q15059)
inactive: [1] -0.011 | [2] 0.04 | [3] 0.095 | [4] -0.054 | [5] -0.033 | [6] 0.059 | [7] -0.074

BRAT1 (UniProt Q6PJG6)
inactive: [1] 0.002 | [2] 0.013 | [8] 0.005 | [9] -0.038 | [3] -0.001 | [4] -0.028 | [5] 0 | [6] -0.006 | [10] -0.015 | [7] 0.019

CEP295 isoform 3 (UniProt Q9C0D2)
inactive: [1] -0.182 | [2] -0.048 | [8] 0.005 | [9] 0.009 | [3] -0.019 | [4] 0.02 | [6] 0.041 | [10] 0 | [7] 0.053

CCNY (UniProt Q8ND76)
inactive: [1] 0 | [2] -0.013 | [8] -0.046 | [9] -0.099 | [3] 0.014 | [4] -0.036 | [5] 0.023 | [6] 0.063 | [10] 0.078 | [7] 0.001

CHD1L (UniProt Q86WJ1)
Chain of UniProt Q86WJ1 (Q86WJ1 whole entry, looked up): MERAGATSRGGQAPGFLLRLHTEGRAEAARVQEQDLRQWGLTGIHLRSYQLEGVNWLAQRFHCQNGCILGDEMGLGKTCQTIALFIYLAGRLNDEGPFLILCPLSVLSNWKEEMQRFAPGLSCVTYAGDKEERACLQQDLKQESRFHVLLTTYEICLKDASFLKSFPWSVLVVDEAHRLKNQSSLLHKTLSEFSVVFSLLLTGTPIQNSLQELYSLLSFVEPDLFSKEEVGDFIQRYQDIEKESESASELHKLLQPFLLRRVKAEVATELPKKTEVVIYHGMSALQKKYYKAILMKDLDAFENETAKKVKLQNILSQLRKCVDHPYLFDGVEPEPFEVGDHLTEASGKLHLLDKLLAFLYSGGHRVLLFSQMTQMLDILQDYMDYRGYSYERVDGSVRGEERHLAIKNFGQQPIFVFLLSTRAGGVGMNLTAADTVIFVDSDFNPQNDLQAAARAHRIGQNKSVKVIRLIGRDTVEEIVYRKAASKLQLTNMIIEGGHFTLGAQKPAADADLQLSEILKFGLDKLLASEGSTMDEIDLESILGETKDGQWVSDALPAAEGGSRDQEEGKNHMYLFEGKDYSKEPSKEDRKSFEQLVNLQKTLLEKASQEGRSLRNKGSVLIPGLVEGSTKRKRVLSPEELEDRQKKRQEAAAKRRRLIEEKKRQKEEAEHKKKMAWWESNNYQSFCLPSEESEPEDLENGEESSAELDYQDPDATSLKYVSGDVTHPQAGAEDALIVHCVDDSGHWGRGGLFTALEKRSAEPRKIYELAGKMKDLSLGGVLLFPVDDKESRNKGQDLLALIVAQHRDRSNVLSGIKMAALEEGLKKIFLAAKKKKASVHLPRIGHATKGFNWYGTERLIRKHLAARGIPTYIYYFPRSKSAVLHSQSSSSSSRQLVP
inactive: [1] -0.032 | [2] 0.03 | [8] 0.024 | [9] -0.011 | [3] -0.001 | [4] 0.008 | [5] -0.043 | [6] 0.029 | [10] 0.061 | [7] 0.019

CBR1 (UniProt P16152)
inactive: [1] 0.04 | [2] -0.017 | [8] 0.009 | [9] 0.006 | [3] 0.001 | [4] -0.032 | [5] 0.045 | [6] -0.015 | [10] 0.02 | [7] -0.003

BMS1 (UniProt Q14692)
Chain of UniProt Q14692 (Q14692 whole entry, looked up): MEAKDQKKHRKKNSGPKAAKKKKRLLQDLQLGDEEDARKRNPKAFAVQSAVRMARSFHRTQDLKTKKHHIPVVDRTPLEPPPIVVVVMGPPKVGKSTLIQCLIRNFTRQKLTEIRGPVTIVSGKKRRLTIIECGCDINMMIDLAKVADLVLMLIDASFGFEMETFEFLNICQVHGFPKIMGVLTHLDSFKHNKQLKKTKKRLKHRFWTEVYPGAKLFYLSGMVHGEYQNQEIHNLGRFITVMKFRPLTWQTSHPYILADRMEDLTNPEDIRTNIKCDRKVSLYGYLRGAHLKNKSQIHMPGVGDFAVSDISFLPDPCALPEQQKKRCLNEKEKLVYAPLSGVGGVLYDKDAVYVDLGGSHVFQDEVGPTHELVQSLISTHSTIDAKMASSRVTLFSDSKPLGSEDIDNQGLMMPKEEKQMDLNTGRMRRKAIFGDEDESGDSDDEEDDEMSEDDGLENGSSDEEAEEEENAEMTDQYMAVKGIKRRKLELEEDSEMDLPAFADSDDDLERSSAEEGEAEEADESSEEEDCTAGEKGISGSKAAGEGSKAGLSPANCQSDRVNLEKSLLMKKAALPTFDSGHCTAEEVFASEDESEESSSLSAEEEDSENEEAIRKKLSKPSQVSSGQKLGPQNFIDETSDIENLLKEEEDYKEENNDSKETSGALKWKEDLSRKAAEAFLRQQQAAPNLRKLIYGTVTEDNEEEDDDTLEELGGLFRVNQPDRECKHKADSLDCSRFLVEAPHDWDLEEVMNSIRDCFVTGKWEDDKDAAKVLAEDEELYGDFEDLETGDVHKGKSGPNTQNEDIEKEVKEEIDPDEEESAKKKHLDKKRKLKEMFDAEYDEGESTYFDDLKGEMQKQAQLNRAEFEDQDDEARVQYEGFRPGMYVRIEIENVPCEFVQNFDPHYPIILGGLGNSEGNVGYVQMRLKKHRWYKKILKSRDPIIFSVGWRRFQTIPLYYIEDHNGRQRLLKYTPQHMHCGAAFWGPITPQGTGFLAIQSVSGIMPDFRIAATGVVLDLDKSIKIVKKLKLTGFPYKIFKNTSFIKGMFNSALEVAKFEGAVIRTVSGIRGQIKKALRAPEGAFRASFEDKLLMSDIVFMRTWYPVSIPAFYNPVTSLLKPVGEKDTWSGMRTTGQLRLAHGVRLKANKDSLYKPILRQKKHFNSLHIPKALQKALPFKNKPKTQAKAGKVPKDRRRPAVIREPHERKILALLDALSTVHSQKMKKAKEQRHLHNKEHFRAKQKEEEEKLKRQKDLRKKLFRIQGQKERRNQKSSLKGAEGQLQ
inactive: [1] 0.095 | [2] 0.018 | [8] 0.018 | [9] -0.041 | [3] -0.008 | [4] -0.011 | [5] 0.007 | [6] 0.049 | [10] 0.034 | [7] 0.032

CDK5RAP3 isoform 4 (UniProt Q96JB5)
inactive: [1] -0.01 | [2] -0.001 | [8] -0.022 | [9] -0.022 | [3] -0.016 | [4] 0.004 | [5] 0.013 | [6] 0.025 | [10] 0.017 | [7] 0.014

CHAF1A (UniProt Q13111)
inactive: [1] 0.026 | [2] -0.017 | [8] 0.011 | [9] 0.018 | [3] 0.032 | [4] 0.049 | [5] -0.043 | [6] 0.001 | [10] 0.001 | [7] 0.012

C16orf70 (UniProt Q9BSU1)
Chain of UniProt Q9BSU1 (Q9BSU1 whole entry, looked up): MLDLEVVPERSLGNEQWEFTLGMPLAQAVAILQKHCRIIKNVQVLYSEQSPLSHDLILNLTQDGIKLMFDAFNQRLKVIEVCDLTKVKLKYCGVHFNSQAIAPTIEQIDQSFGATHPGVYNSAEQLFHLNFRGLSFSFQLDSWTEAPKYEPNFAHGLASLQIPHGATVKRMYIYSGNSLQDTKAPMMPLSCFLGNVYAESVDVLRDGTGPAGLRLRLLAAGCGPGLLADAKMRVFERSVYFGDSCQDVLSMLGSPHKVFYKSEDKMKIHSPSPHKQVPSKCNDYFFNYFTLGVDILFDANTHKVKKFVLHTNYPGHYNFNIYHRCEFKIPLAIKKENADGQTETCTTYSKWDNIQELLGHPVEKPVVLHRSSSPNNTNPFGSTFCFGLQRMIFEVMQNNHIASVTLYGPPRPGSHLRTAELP
inactive: [1] -0.048 | [2] -0.011 | [8] 0.034 | [9] 0.031 | [3] -0.068 | [5] -0.043 | [6] 0 | [10] 0.058 | [7] -0.024

CAPN15 (UniProt O75808)
inactive: [1] 0.037 | [2] -0.065 | [8] 0.09 | [9] 0.008 | [3] -0.002 | [4] 0.025 | [5] 0.019 | [6] 0.086 | [10] 0.007 | [7] 0.046

ATE1 (UniProt O95260)
inactive: [1] 0.081 | [2] -0.025 | [6] -0.101 | [7] -0.022

C6orf120 (UniProt Q7Z4R8)
Chain of UniProt Q7Z4R8 (Q7Z4R8 whole entry, looked up): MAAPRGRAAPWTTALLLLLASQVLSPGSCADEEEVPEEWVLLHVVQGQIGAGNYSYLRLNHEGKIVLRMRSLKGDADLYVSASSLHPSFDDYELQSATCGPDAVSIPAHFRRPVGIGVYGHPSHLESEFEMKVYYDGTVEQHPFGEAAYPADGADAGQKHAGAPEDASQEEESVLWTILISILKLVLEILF
inactive: [1] 0.013 | [2] -0.017 | [3] -0.003 | [5] 0.015 | [7] 0.126

CHD4 isoform 2 (UniProt Q14839)
inactive: [1] -0.003 | [2] -0.008 | [8] 0.026 | [9] 0.011 | [3] 0.025 | [4] 0.001 | [5] -0.037 | [6] 0.004 | [10] 0.006 | [7] 0.022

ATG13 isoform 2 (UniProt O75143)
inactive: [1] 0.01 | [2] 0.011 | [8] -0.003 | [9] -0.018 | [3] 0.004 | [4] 0 | [5] -0.006 | [6] 0.048 | [10] -0.024 | [7] 0.016

CEP41 (UniProt Q9BYV8)
inactive: [1] 0.014 | [2] 0.045 | [3] 0.021 | [4] -0.025 | [5] 0.095 | [6] 0.011 | [7] -0.031

CCNB2 (UniProt O95067)
inactive: [1] -0.062 | [8] 0.028 | [9] -0.028 | [3] 0.023 | [4] -0.011 | [5] 0.017 | [6] 0.022 | [10] 0.037 | [7] -0.079
active: [2] 0.358

CCDC32 isoform 2 (UniProt Q9BV29)
active: [1] 0.276
inactive: [2] 0.026 | [8] -0.005 | [9] 0 | [3] 0.047 | [4] -0.017 | [5] -0.03 | [6] 0.051 | [10] 0.028 | [7] 0.03

BTRC (UniProt Q9Y297)
inactive: [1] 0.026 | [2] 0.012 | [8] 0.068 | [9] -0.033 | [3] 0.045 | [4] 0.015 | [10] 0.075 | [7] -0.002

CDKN1B (UniProt P46527)
inactive: [1] 0.141 | [2] 0.013 | [8] 0.037 | [9] 0.069 | [3] -0.037 | [5] -0.053 | [6] -0.325 | [10] -0.019 | [7] 0.017

BSDC1 (UniProt Q9NW68)
Chain of UniProt Q9NW68 (Q9NW68 whole entry, looked up): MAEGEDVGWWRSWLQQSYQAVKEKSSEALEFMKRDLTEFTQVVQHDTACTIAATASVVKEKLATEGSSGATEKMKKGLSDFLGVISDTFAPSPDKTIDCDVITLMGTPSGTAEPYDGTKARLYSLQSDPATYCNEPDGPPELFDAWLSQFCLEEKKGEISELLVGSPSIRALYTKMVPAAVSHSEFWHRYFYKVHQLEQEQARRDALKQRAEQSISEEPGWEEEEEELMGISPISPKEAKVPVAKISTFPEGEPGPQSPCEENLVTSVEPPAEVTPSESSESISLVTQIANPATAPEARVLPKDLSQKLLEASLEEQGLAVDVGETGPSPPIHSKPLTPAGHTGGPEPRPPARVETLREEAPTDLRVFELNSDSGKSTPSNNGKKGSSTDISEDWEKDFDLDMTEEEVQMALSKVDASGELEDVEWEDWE
inactive: [1] 0.048 | [2] 0.008 | [8] -0.004 | [9] -0.023 | [3] 0.062 | [4] 0.038 | [5] 0.01 | [6] 0.022 | [10] -0.047 | [7] 0.011

BCAR1 isoform 6 (UniProt P56945)
inactive: [1] 0.024 | [2] 0.02 | [8] -0.009 | [9] 0 | [3] 0.01 | [4] 0.03 | [5] -0.056 | [6] -0.014 | [10] 0.006 | [7] -0.033

CAPNS1 (UniProt U3KPR7)
inactive: [1] 0.034 | [2] -0.007 | [4] 0.155 | [7] 0.099

BICRA (UniProt Q9NZM4)
inactive: [1] -0.053 | [2] -0.093 | [8] -0.138 | [9] -0.271 | [3] 0.102 | [5] -0.168 | [6] -0.012 | [10] -0.003 | [7] -0.156

CCDC85B (UniProt Q15834)
inactive: [1] 0.215 | [2] -0.248 | [8] -0.001 | [9] 0.05 | [3] 0.056 | [5] 0.004 | [6] -0.016 | [10] -0.163 | [7] 0.014

ATF7IP2 (UniProt Q5U623)
inactive: [1] 0.054 | [2] -0.03 | [8] 0.045 | [9] -0.201 | [3] 0.058 | [4] -0.056 | [6] 0.097 | [10] -0.04 | [7] -0.088

BNIP3 (UniProt Q12983)
inactive: [1] 0.04 | [2] 0.048 | [8] 0.032 | [9] 0.01 | [3] -0.002 | [4] -0.068 | [5] -0.002 | [6] 0.045 | [10] -0.047 | [7] 0.003

CARD9 (UniProt Q9H257)
Chain of UniProt Q9H257 (Q9H257 whole entry, looked up): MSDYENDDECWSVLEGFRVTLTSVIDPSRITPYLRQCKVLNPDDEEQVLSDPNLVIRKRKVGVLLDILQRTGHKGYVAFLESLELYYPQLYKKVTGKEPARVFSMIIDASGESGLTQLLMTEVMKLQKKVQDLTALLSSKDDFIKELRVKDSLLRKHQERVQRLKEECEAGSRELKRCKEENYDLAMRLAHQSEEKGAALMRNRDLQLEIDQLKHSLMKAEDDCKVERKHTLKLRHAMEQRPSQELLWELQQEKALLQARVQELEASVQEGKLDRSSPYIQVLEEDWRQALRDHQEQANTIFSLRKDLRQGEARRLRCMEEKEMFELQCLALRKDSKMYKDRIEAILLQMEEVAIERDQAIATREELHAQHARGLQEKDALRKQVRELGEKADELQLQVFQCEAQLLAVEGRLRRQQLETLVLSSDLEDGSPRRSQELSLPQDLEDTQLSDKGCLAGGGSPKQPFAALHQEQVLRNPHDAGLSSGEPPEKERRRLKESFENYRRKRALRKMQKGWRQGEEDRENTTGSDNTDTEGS
inactive: [1] -0.034 | [2] 0.037 | [8] 0.014 | [9] -0.029 | [3] 0.019 | [4] -0.022 | [5] -0.027 | [6] -0.005 | [10] -0.008 | [7] -0.038

ATXN2 (UniProt F8WB05)
inactive: [1] -0.538 | [2] -0.104 | [8] 0 | [9] 0.033 | [3] 0.037 | [5] 0.006 | [6] 0.119 | [10] -0.044 | [7] 0.048

C8orf37 (UniProt Q96NL8)
inactive: [1] 0.214 | [2] -0.037 | [8] -0.004 | [9] 0.031 | [3] -0.038 | [5] -0.006 | [6] 0.089 | [10] 0.031 | [7] -0.089

AUH (UniProt Q13825)
Chain of UniProt Q13825 (Q13825 whole entry, looked up): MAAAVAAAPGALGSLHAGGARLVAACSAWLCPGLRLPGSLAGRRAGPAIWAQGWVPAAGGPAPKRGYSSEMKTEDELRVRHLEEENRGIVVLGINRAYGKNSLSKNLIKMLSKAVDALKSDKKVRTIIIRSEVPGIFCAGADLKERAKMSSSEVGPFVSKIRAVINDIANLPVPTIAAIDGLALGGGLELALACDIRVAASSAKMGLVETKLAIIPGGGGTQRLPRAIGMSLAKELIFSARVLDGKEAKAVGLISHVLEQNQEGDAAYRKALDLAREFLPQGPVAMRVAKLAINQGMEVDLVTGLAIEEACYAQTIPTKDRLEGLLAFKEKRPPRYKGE
inactive: [1] 0.024 | [2] 0.103 | [8] -0.161 | [9] -0.003 | [3] 0.011 | [5] -0.304 | [6] 0.015 | [10] -0.132 | [7] -0.058

CCPG1 isoform 5 (UniProt Q9ULG6)
Chain of UniProt Q9ULG6 (Q9ULG6 whole entry, looked up): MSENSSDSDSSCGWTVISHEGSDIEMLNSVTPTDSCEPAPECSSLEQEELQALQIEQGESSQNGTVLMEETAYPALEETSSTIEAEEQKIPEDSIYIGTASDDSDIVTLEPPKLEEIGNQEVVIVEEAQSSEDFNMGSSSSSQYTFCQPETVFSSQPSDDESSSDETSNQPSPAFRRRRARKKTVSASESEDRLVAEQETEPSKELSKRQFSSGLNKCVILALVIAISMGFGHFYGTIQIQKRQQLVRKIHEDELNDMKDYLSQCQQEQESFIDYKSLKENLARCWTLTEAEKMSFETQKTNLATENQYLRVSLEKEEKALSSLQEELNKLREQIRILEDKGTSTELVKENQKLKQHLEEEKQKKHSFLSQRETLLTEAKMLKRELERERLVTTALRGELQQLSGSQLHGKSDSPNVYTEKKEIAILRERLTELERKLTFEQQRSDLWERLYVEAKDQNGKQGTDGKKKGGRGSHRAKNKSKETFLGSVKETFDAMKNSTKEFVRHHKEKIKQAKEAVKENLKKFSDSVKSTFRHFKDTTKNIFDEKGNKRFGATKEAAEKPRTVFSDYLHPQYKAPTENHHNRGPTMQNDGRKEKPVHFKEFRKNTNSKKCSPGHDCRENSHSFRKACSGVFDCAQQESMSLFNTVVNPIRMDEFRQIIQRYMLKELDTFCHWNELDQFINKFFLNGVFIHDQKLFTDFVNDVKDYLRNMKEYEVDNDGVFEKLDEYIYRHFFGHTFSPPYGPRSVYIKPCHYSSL
inactive: [1] 0.021 | [2] -0.014 | [8] 0.08 | [9] 0.013 | [3] 0.014 | [4] -0.004 | [5] -0.058 | [6] -0.026 | [10] -0.029 | [7] -0.102
